In PubChem BioAssay (NCATS):
Results filed as inconclusive are left out. Calls of active or inactive are those of the source. The call rests on the fitted dose curve; in most records, active means well fitted curve in the direction sought with a large enough effect; inconclusive means small, poorly fitted or top-dose-only effect, or another doubt; inactive means no such curve, though single readings can be large; an effect the other way counts as inactive or inconclusive.

Key:
[1] = MultiTox-Fluor Cytotoxicity Assay - LYMP1-001 - Dead Cells (AID 946)
In short: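 AC50 from Hill fit of concentration-response; data normalized to DMSO (basal) and 15 uM tetraoctylammonium bromide (100%). LYMP1-001 lymphoblastoid cells, 2500/well, 16 hr compound at 37 C; dead-cell protease fluorescence, Ex/Em 485/520.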

[2] = MultiTox-Fluor Cytotoxicity Assay - LYMP1-001 - Live Cells (AID 947)
[3] = Cell Viability - LYMP1-002 - Assay at 16 hr (AID 948)
In short: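 ATP luminescence (CellTiter-Glo) was measured after 16 hr compound exposure at 37 C of 2500 lymphoblastoid LYMP1-002 cells per well. Concentration-response curves were fitted with the Hill equation to give AC50.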

[4] = MultiTox-Fluor Cytotoxicity Assay - LYMP1-002 - Live Cells (AID 955)
In short: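 Human lymphoblastoid LYMP1-002 cells, 2500/well in complete medium, rested 5 hr at 37 C, then exposed to compounds for 16 hr at 37 C. Live-cell protease cleavage of GF-AFC read by fluorescence (Ex/Em 405/510) after 60 min at room temperature; AC50 from Hill fits.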

[5] = MultiTox-Fluor Cytotoxicity Assay - LYMP1-002 - Dead Cells (AID 960); further: nearly all actives have a fitted effect of over 60% in size
In short: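 Human lymphoblastoid cells (LYMP1-002), 2500/well in complete medium, were exposed to compounds for 16 hr at 37 C. Dead-cell protease activity was read as bis-AAF-R110 fluorescence (Ex/Em 485/520), normalized to DMSO and 15 uM tetraoctylammonium bromide; AC50 from Hill fits.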

[6] = MultiTox-Fluor Cytotoxicity Assay - LYMP1-003 - Dead Cells (AID 961); further: nearly all actives have a fitted effect of over 70% in size
In short: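 Human lymphoblastoid LYMP1-003 cells (2500/well) were treated with compounds for 16 hr at 37 C in complete medium. Dead-cell protease release was read by bis-AAF-R110 fluorescence (Ex/Em 485/520). AC50 came from Hill fits, normalized to DMSO and 15 uM tetraoctylammonium bromide.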

[7] = MultiTox-Fluor Cytotoxicity Assay - LYMP1-003 - Live Cells (AID 962);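 further: cytotoxic hits lower the live-cell protease signal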
In short: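 LYMP1-003 human lymphoblastoid cells (2500/well) in complete medium were preincubated 5 hr at 37 C, then exposed to compounds for 16 hr at 37 C. Live-cell protease cleavage of GF-AFC read by fluorescence (Ex/Em 405/510); AC50 from Hill fits.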

[8] = Cell Viability - LYMP1-003 - Assay at 24 hr (AID 963)
In short: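 Human lymphoblastoid LYMP1-003 cells (2500/well) were rested 5 hr at 37 C, then exposed to compounds in complete medium for 24 hr at 37 C. Cellular ATP was quantified by CellTiter-Glo luminescence, and AC50 values came from Hill fits of concentration-response data.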

[9] = Cell Viability - LYMP1-003 - Assay at 40 hr (AID 964); further: series mostly up to about 92 µM; nearly all actives have a fitted effect of over 60% in size
In short: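 Human lymphoblastoid LYMP1-003 cells, 2500/well in complete medium, rested 5 hr at 37 C, then exposed to compounds for 40 hr at 37 C. Viability read as intracellular ATP by CellTiter-Glo luminescence; AC50 from Hill fits of concentration-response data.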

[10] = Cell Viability - LYMP2-003 (AID 965);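 further: cells exposed to compounds for 24 h before reading; nearly all actives have a fitted effect of over 50% in size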
In short: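 CellTiter-Glo luminescence quantified ATP loss after 24 h compound treatment of LYMP2-003 lymphoblastoid cells at 37 C. Titration series were fitted with the standard Hill equation to give AC50.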

Measured: Potency

N#CCc1ccccc1[N+](=O)[O-]
inactive: all assays above

Cc1cccc(C)c1
inactive: all assays above

Clc1ccc(Cl)c(Cl)c1Cl
inactive: all assays above

CC(C)Cc1nccs1
inactive: all assays above

Cc1ccc2ncccc2c1
inactive: all assays above

Cc1ccc(C(=O)O)cc1
inactive: all assays above

Fc1ccccc1
inactive: all assays above

Nc1cc(Cl)c([N+](=O)[O-])cc1O
inactive: all assays above

C(=C/c1ccccc1)/c1ccccc1
inactive: all assays above

Cc1ccc(S(=O)(=O)NC2CCCCC2)cc1
inactive: all assays above

O=[N+]([O-])c1ccc(Cl)cc1Cl
not listed: [10]
inactive: all other assays above

Cc1cccc(C)c1O
inactive: all assays above

CCC(C)(C)C(=O)O
inactive: all assays above

Nc1c(Cl)cc(Cl)cc1Cl
inactive: all assays above

Cc1ccccc1C=O
not listed: [10]
inactive: all other assays above

C=C(C)C(=O)OCC(C)C
inactive: all assays above

ClCCl
inactive: all assays above

CCCC(Cl)CCCC(Cl)CCC(Cl)CCC(Cl)CCC(Cl)CCCC(Cl)CCC (stereo not drawn)
inactive: all assays above

O=[N+]([O-])c1c(Cl)cc(Cl)cc1Cl
inactive: all assays above

CC(=O)c1cccc([N+](=O)[O-])c1
inactive: all assays above

CCCCC(CC)CO (stereo not drawn)
inactive: all assays above

Cc1ccc(CO)cc1
inactive: all assays above

CCC(=O)/C=C/C1C(C)=CCCC1(C)C (stereo not drawn)
inactive: all assays above

CCCCCCCCN
inactive: all assays above

CC(C)N(C)C
inactive: all assays above

CCC=O
inactive: all assays above

NC(=S)NNC(N)=S
inactive: all assays above

Cc1cc(C)cc([N+](=O)[O-])c1
inactive: all assays above

Clc1cc(Cl)cc(Cl)c1
inactive: all assays above

Cc1ccc(N(C)C)cc1
inactive: all assays above

NC(=O)c1cccc([N+](=O)[O-])c1
inactive: all assays above

Cc1ccc(Cl)cc1
inactive: all assays above

O=Cc1ccccc1Cl
inactive: all assays above

NC(N)=S
inactive: all assays above

Nc1cc(S(=O)(=O)O)ccc1O
inactive: all assays above

CN(C)c1cccc(O)c1
inactive: all assays above

Cc1cc(C(=O)O)ccc1[N+](=O)[O-]
inactive: all assays above

CC(=C/C=C/C(C)=C/C=C/C=C(C)/C=C/C=C(C)/C=C/C(=O)O)/C=C/C(=O)O
inactive: all assays above

O=[N+]([O-])c1ccc2nc[nH]c2c1
inactive: all assays above

C=CCCCCCCC=C
inactive: all assays above

O=[N+]([O-])c1cccc(Cl)c1
inactive: all assays above

CNC(=O)N(c1ccccc1)c1ccccc1
inactive: all assays above

CCOCCOCC
inactive: all assays above

CC(=O)CCc1ccccc1
inactive: all assays above

CC(=O)c1nccs1
inactive: all assays above

O=C(O)CNC(=O)c1ccc([N+](=O)[O-])cc1
inactive: all assays above

CC1CCCO1 (stereo not drawn)
inactive: all assays above

O=C1NC(=O)c2cc([N+](=O)[O-])ccc21
inactive: all assays above

Cc1cccc(C(=O)O)c1[N+](=O)[O-]
inactive: all assays above

CC(C)=CCC/C(C)=C/C=O
inactive: all assays above

Nc1cccc(O)c1
inactive: all assays above

BrC(Br)C(Br)Br
inactive: all assays above

O=C(O)c1ccc(C(=O)O)cc1
inactive: all assays above

O=C1CCCCC1
inactive: all assays above

CC(C)Nc1ccccc1
inactive: all assays above

CCC(C)O (stereo not drawn)
inactive: all assays above
